Measured values from the supplement of paper PMC6522484.
± gives the standard deviation of the averaged measurements.

How the values were obtained:
[1] = tested on: DLD1; assay: cell viability (CellTiter-Glo) relative to plate median (fraction of plate median); higher = more viable cells; settings: 5 µM; treatment time 24 h; reporter: 7TFP
Method in brief: (§1)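 Colorectal cancer cell lines stably carrying lentiviral TCF/Wnt firefly luciferase reporters (7TFP or TCF4/Wnt) were plated in 384-well plates and, 24 h later, given library compounds at a final 5 µM for 24 h. Firefly luciferase or CellTiterGlo luminescence was read on parallel plates with a Tecan F500 reader. Each well's signal was normalised to the plate median in webcellHTS2 (additive, without log transformation). Values are the mean of two independent replicates.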

[2] = tested on: HCT116; assay: as above; settings: 5 µM; treatment time 24 h; reporter: TCF4/Wnt
Method in brief: as §1

[3] = tested on: SW480; assay: as above; settings: 5 µM; treatment time 24 h; reporter: 7TFP
Method in brief: as §1

[4] = tested on: DLD1; assay: TCF/Wnt firefly luciferase reporter signal relative to plate median (fraction of plate median); higher = higher Wnt reporter signal; settings: 5 µM; treatment time 24 h; reporter: 7TFP
Method in brief: as §1

[5] = tested on: SW480; assay: as above; settings: 5 µM; treatment time 24 h; reporter: 7TFP
Method in brief: as §1

| SMILES | cell viability [1] | cell viability [2] | cell viability [3] | TCF/Wnt firefly luciferase reporter signal [4] | TCF/Wnt firefly luciferase reporter signal [5] |
| --- | --- | --- | --- | --- | --- |
| COc1ccc(CCN2CCC(Nc3nc4ccccc4n3Cc3ccc(F)cc3)CC2)cc1 | 0.977 ± 0.089 | 0.982 ± 0.069 | 1.06 ± 0.021 | 1.01 ± 0.017 | 1.035 ± 0.0071 |
| Cc1ncc(CNC(=O)N(CCCl)N=O)c(N)n1 | 1.02 ± 0.021 | 0.98 ± 0.0071 | 1.025 ± 0.0071 | 1.01 ± 0.03 | 0.987 ± 0.019 |
| C=C1C[C@@H]2[C@H](CC[C@]3(C)C(=O)CC[C@@H]23)[C@@]2(C)C=CC(=O)C=C12 | 1.03 ± 0.11 | 1.12 ± 0.05 | 1.02 ± 0.031 | 0.961 ± 0.17 | 1.02 ± 0.13 |
| CCCC(=O)O[C@@H]1[C@@H](C)[C@@]2(O)[C@@H](C=C(CO)C[C@]3(O)C(=O)C(C)=C[C@@H]23)[C@@H]2C(C)(C)[C@]12OC(=O)CCC | 0.9955 ± 0.0021 | 0.991 ± 0.069 | 1.02 ± 0.033 | 1.03 ± 0.1 | 0.984 ± 0.0085 |
| CCC1(CC)C(=O)C=CNC1=O | 0.965 ± 0.016 | 0.923 ± 0.025 | 0.926 ± 0.013 | 1.02 ± 0.09 | 1.07 ± 0.021 |
| N#C[C@H](O[C@@H]1O[C@H](CO[C@@H]2O[C@H](CO)[C@@H](O)[C@H](O)[C@H]2O)[C@@H](O)[C@H](O)[C@H]1O)c1ccccc1 | 1.01 ± 0.09 | 1.04 ± 0.089 | 1.01 ± 0.042 | 0.757 ± 0.0042 | 0.916 ± 0.071 |
| CN1CCCCC1c1ccc(-c2cccnc2)nc1 (stereo not given) | 0.963 ± 0.024 | 0.901 ± 0.12 | 1.01 ± 0.027 | 1.03 ± 0.021 | 0.983 ± 0.096 |
| CC(=O)OC1CCC23C(=O)OC45CCC(C6=CC(=O)OC6)C4(C)CCC2C5CCC3(O)C1 (stereo not given) | 0.688 ± 0.011 | 0.397 ± 0.066 | 0.7175 ± 0.0021 | 0.202 ± 0.05 | 0.389 ± 0.011 |
| C[C@]12CC[C@H]3[C@@H](CCC4=CC(=O)CC[C@@]43C)[C@@H]1CC[C@@H]2O | 1.03 ± 0.021 | 1.15 ± 0.17 | 1.045 ± 0.0071 | 0.967 ± 0.061 | 1.04 ± 0.092 |
| COc1cc2ccc(=O)oc2c2ccoc12 | 0.932 ± 0.077 | 1.01 ± 0.02 | 0.9355 ± 0.0035 | 0.968 ± 0.17 | 0.996 ± 0.063 |
| CCCCCCCCCCCCCCCC[n+]1ccccc1 | 0.885 ± 0.07 | 0.797 ± 0.13 | 0.95 ± 0.028 | 0.773 ± 0.062 | 0.661 ± 0.073 |
| COC1C(O)C(O[C@H]2CC[C@]3(C=O)C4C(CC[C@]3(O)C2)[C@@]2(O)CC[C@H](C3=CC(=O)OC3)[C@@]2(C)C[C@H]4OC(C)=O)OC(C)C1OC(C)=O (stereo not given in full) | 0.929 ± 0.11 | 1.03 ± 0.083 | 0.941 ± 0.044 | 0.828 ± 0.042 | 0.83 ± 0.069 |
| CC(C)=CCC[C@]1(C)C=Cc2c(O)c3c(c(CC=C(C)C)c2O1)O[C@]12C(=C[C@@H]4C[C@H]1C(C)(C)O[C@@]2(C/C=C(/C)C(=O)O)C4=O)C3=O | 0.965 ± 0.12 | 0.993 ± 0.053 | 1.09 ± 0.14 | 1.05 ± 0.095 | 1.09 ± 0.028 |
| CC(C)CCCC1(C)C=Cc2c(O)c3c(c(CCC(C)C)c2O1)OC12C(CC4CC1C(C)(C)OC2(CCC(C)C(=O)O)C4O)C3=O (stereo not given) | 1.08 ± 0.042 | 0.997 ± 0.0042 | 1.07 ± 0.092 | 1.06 ± 0.014 | 1.06 ± 0.092 |
| CC(=O)[O][Hg][c]1ccccc1 | 0.0442 ± 0.012 | 0.0479 ± 0.031 | 0.0258 ± 0.0048 | 0.0227 ± 0.0033 | 0.0222 ± 0.0026 |
| CC(C)(O)[C@@H]1[C@H]2OC(=O)[C@@H]1[C@]1(O)C[C@H]3O[C@]34C(=O)O[C@H]2[C@]14C | 1.03 ± 0.046 | 0.949 ± 0.021 | 1.025 ± 0.0071 | 1.02 ± 0.17 | 1.04 ± 0.089 |
| COc1cc2c(cc1O)CCN[C@@H]2C | 0.997 ± 0.0014 | 1.06 ± 0.099 | 1.015 ± 0.0071 | 0.89 ± 0.16 | 0.966 ± 0.049 |
| CN1[C@@H]2CC[C@H]1C[C@@H](OC(c1ccccc1)c1ccccc1N)C2 (stereo not given in full) | 0.982 ± 0.096 | 0.954 ± 0.0085 | 1.03 ± 0.028 | 0.999 ± 0.16 | 0.8705 ± 0.0035 |
| CCCCOC(=O)c1ccccc1C(=O)OCCCC | 0.944 ± 0.044 | 0.98 ± 0.013 | 0.96 ± 0.071 | 0.847 ± 0.16 | 0.939 ± 0.03 |
| CC1NC(=O)C(NC(=O)c2cnc3ccccc3n2)COC(=O)C(C(C)C)N(C)C(=O)C2CSSCC(C(=O)N(C)C(C(C)C)C(=O)OCC(NC(=O)c3cnc4ccccc4n3)C(=O)NC(C)C(=O)N2C)N(C)C1=O (stereo not given) [Triostin A] | 0.968 ± 0.028 | 0.984 ± 0.08 | 0.992 ± 0.054 | 0.941 ± 0.073 | 0.871 ± 0.037 |
| CON1C(=O)[C@H]2NC(=O)[C@]13Oc1cc(O)c(Cl)cc1[C@@H]3SS2 [Aspirochlorine] | 0.736 ± 0.087 | 0.918 ± 0.017 | 0.841 ± 0.026 | 0.981 ± 0.28 | 1 ± 0.035 |
| CN(C)C(=O)Oc1cc(OC(=O)N(C)C)cc(C(O)CNC(C)(C)C)c1 (stereo not given) | 0.986 ± 0.021 | 1 ± 0.024 | 0.961 ± 0.044 | 0.911 ± 0.11 | 1.045 ± 0.0071 |
| C1CCc2nnnn2CC1 | 0.931 ± 0.05 | 1.05 ± 0.035 | 0.925 ± 0.052 | 0.963 ± 0.017 | 1.11 ± 0.042 |
| C[C@]12C=CC(=O)C=C1CC[C@@H]1[C@@H]2CC[C@]2(C)C(=O)CC[C@@H]12 | 1.07 ± 0.11 | 1.09 ± 0.035 | 1.11 ± 0.078 | 1.08 ± 0.19 | 1.025 ± 0.0071 |
| Oc1cccc2cccnc12 | 0.9665 ± 0.0035 | 0.967 ± 0.075 | 1.1 ± 0.028 | 1.03 ± 0.09 | 0.793 ± 0.037 |
| CCN1C[C@]2(OC(=O)c3ccccc3NC(C)=O)CC[C@H](OC)[C@@]34[C@@H]2C[C@@H]([C@@H]13)[C@@]1(O)C[C@H](OC)[C@H]2C[C@@H]4[C@]1(O)[C@H]2OC | 0.987 ± 0.033 | 0.988 ± 0.032 | 0.9965 ± 0.005 | 0.905 ± 0.083 | 0.98 ± 0.057 |
| COc1ccc(C(=O)N2CCCC2=O)cc1 | 1.01 ± 0.018 | 0.957 ± 0.025 | 1.045 ± 0.0071 | 1.08 ± 0.021 | 1.07 ± 0.014 |
| CC(=O)OCC1=C(C(=O)O)N2C(=O)[C@@H](NC(=O)CCC[C@@H](N)C(=O)O)[C@H]2SC1 | 0.955 ± 0.13 | 0.906 ± 0.13 | 0.9165 ± 0.0064 | 1.175 ± 0.0071 | 1.09 ± 0.05 |
| O=[N+]([O-])c1cc(O)c(O)c([N+](=O)[O-])c1 | 0.891 ± 0.081 | 0.942 ± 0.096 | 1.03 ± 0.073 | 0.831 ± 0.27 | 0.852 ± 0.044 |
